Results on 13 compounds are retold here after ChEMBL document CHEMBL1961873, “Compounds: GSK PKIS; Assays: Nanosyn kinase panel” (2012).

Assay [1] addresses Casein kinase I isoform gamma-2 (Homo sapiens) (UniProt P78368). As to conditions: at 1 µM.
The target of assay [2] is Casein kinase I isoform gamma-3 (Homo sapiens) (UniProt Q9Y6M4). As to conditions: at 0.1 µM.
Assay [3] shares this target. The settings on record: at 1 µM.
For assay [4], the target named is Cyclin-dependent kinase 1 (Homo sapiens) (UniProt P06493). The settings on record: at 0.1 µM.
Sequence of Cyclin-dependent kinase 1 (Homo sapiens) (P06493 whole entry, looked up): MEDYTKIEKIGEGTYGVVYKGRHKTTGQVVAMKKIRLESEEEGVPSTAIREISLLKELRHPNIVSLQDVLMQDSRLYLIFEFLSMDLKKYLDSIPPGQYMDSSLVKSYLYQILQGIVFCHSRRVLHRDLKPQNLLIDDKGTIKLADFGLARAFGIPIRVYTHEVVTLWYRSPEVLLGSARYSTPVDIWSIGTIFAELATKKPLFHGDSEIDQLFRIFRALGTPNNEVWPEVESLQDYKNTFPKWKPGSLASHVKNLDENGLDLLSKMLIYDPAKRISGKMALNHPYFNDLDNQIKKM
For assay [5] the target is unchanged. As to conditions: at 1 µM.
The target in assay [6] is Cyclin-dependent kinase 2 (Homo sapiens) (UniProt P24941). The settings on record: at 0.1 µM.
Assay [7] has the same target. As to conditions: at 1 µM.
The target is the same in assay [8]. The settings on record: at 0.1 µM. This is another data set of the same source.
The target is the same in assay [9]. As to conditions: at 1 µM. The source holds these as a separate data set.
The target of assay [10] is T1, CDK3/Cyclin E (Homo sapiens) (UniProt P24864+Q00526). The settings on record: at 0.1 µM.
T1 sequence (P24864 whole entry, looked up): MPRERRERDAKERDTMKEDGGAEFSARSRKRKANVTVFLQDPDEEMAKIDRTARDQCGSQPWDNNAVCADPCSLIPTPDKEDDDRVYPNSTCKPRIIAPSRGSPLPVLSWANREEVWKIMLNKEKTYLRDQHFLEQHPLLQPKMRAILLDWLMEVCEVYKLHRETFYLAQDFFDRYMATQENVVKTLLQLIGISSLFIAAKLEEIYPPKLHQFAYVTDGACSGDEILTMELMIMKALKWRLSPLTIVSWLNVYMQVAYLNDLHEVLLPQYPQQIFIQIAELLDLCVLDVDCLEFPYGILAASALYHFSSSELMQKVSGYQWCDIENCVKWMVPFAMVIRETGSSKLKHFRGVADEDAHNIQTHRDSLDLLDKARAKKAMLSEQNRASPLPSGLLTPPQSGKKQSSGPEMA
T1 sequence (Q00526 whole entry, looked up): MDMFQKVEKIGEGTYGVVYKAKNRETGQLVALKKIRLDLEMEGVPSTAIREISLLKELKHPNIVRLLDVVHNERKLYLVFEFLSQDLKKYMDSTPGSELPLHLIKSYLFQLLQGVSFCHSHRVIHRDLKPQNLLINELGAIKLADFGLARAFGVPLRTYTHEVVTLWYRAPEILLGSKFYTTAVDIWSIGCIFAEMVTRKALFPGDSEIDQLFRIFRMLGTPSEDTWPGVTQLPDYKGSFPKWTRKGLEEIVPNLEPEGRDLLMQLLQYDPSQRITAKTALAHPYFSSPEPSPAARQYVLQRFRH
Assay [11] addresses T1, CDK3/Cyclin E (Homo sapiens). The settings on record: at 1 µM.
For assay [12], the target named is Cyclin-dependent kinase 4 (Homo sapiens) (UniProt P11802). The settings on record: at 0.1 µM.
Sequence of Cyclin-dependent kinase 4 (Homo sapiens) (P11802 whole entry): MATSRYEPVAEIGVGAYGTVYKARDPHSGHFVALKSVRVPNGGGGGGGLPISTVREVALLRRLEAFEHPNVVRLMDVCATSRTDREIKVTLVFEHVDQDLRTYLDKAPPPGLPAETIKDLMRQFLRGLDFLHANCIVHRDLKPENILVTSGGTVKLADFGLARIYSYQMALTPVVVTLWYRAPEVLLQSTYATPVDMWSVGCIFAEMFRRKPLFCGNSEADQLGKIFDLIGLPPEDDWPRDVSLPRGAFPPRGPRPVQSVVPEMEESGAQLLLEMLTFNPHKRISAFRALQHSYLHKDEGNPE
The target is the same in assay [13]. As to conditions: at 1 µM.
Assay [14] deals with Cyclin-dependent kinase 5 (Homo sapiens) (UniProt Q00535). As to conditions: at 0.1 µM.
Sequence of Cyclin-dependent kinase 5 (Homo sapiens) (Q00535 whole entry, looked up): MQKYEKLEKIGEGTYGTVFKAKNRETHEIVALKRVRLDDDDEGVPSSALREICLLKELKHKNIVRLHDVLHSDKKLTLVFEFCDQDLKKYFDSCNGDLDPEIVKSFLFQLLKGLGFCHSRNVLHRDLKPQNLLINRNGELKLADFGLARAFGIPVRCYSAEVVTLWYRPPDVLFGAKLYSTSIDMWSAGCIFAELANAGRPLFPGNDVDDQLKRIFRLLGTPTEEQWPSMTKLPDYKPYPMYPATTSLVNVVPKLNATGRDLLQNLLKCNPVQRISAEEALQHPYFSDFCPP
Assay [15] shares this target. As to conditions: at 1 µM.
The target of assay [16] is Cyclin-dependent kinase 6 (Homo sapiens) (UniProt Q00534). The settings on record: at 0.1 µM.
Sequence of Cyclin-dependent kinase 6 (Homo sapiens) (Q00534 whole entry): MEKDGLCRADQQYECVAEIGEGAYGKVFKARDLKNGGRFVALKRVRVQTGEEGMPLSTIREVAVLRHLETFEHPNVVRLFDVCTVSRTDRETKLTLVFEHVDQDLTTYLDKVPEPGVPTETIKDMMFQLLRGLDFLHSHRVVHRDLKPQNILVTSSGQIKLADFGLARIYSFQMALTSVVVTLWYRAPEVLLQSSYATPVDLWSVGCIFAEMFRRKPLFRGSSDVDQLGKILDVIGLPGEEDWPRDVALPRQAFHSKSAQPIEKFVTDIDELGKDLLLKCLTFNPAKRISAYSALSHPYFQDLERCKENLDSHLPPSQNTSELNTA
Assay [17] shares this target. The settings on record: at 1 µM.
Assay [18] deals with Dual specificity protein kinase CLK2 (Homo sapiens) (UniProt P49760). As to conditions: at 0.1 µM.
Sequence of Dual specificity protein kinase CLK2 (Homo sapiens) (P49760 whole entry, looked up): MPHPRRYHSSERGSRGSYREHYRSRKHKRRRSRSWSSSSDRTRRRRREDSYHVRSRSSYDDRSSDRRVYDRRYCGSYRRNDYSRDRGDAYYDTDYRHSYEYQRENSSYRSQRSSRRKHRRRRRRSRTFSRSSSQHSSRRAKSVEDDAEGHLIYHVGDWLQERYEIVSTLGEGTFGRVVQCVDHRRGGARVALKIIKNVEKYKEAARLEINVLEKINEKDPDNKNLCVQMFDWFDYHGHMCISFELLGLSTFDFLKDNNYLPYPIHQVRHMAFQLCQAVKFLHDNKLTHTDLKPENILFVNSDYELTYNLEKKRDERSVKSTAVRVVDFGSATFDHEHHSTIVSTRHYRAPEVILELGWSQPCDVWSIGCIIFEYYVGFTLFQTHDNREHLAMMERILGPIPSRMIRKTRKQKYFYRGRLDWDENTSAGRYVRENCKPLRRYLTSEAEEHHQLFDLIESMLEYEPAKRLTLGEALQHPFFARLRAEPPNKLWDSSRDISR
For assay [19] the target is unchanged. The settings on record: at 1 µM.
In assay [20] the target is Dual specificity protein kinase CLK3 (Homo sapiens) (UniProt P49761). As to conditions: at 0.1 µM.
Sequence of Dual specificity protein kinase CLK3 (Homo sapiens) (P49761 whole entry, looked up): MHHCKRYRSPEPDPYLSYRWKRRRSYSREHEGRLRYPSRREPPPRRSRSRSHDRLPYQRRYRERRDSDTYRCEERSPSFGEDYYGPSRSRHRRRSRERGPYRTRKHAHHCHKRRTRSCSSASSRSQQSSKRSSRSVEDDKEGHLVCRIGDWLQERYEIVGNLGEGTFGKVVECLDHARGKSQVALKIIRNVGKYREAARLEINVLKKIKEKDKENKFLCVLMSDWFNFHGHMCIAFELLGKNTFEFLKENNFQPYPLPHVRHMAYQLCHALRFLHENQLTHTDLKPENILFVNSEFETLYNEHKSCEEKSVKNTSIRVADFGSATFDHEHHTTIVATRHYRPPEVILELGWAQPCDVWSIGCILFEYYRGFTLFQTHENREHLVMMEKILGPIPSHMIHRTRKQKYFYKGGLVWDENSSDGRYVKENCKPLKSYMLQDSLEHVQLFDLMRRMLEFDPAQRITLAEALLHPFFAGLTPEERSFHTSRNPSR

Sequence of Casein kinase I isoform gamma-3 (Homo sapiens) (Q9Y6M4 whole entry, looked up, canonical isoform): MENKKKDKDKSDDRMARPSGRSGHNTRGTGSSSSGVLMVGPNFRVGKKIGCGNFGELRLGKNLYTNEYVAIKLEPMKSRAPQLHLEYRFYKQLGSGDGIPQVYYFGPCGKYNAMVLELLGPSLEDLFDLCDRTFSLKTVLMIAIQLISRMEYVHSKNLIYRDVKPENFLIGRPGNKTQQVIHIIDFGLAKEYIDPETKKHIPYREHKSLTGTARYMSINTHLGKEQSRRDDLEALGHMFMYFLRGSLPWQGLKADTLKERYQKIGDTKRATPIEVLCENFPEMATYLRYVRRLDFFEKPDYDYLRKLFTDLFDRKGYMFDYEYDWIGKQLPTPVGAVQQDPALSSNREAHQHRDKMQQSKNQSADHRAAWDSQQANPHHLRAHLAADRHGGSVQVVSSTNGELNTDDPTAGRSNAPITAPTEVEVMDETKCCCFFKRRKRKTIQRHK
Sequence of Casein kinase I isoform gamma-2 (Homo sapiens) (P78368 whole entry, looked up, canonical isoform): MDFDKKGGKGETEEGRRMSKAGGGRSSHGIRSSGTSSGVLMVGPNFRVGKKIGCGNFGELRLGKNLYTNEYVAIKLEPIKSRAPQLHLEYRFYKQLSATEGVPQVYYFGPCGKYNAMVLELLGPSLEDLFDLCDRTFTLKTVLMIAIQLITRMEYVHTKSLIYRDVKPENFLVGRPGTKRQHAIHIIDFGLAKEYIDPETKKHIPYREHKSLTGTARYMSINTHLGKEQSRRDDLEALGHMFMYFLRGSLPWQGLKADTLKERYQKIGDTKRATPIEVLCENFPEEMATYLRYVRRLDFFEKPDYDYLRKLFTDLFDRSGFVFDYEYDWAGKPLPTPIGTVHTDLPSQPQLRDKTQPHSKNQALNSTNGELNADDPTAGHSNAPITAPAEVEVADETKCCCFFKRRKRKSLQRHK

In the case of `Cc1cc(O)cc(C)c1/C=C/c1cncc(-c2nn[nH]n2)c1`, the inhibition (commonly the change of the read-out against control, counted positive when it falls) in assay [1] was 3.73%; in assay [2] it was -0.15%; in assay [3], 1.13%; in [4], -2.89%; in [5], -3.31%; in assay [6], -1.42%. Further, the inhibition was 2.36% in [7]; 0.42% in assay [8]; 0.7% in assay [9]; 2.82% in assay [10]; -2.12% in assay [11]; -0.96% in assay [12]. Moreover, the inhibition was 0% in [13]; -3.06% in assay [14]; -3.35% in assay [15]; -6.34% in assay [16]; -0.68% in assay [17]; 2.78% in assay [18]. In addition, the inhibition in assay [19] turned out to be 1.31%.
As for `CS(=O)(=O)Nc1ccc(N/C=C2\C(=O)Nc3ccccc32)cc1`, the inhibition was 2.22% in [1]; 0.3% in assay [2]; 3.9% in assay [3]; 1.78% in assay [4]; 9.18% in assay [5]; 1.42% in [6]. For the same compound, the inhibition in [7] is 18.1%; in assay [8] it was 2.53%; in assay [9], 22%; in [10] it was 3.36%; in assay [11], 17.4%; in assay [12], 1.6%. The inhibition in [13] is 15%; in assay [14], 6.34%; in assay [15], 39.8%; in assay [16] it was 12.9%; in [17] it was 59.4%; in assay [18] it was -0.68%. Besides, the figures for the inhibition in [19] and in [20] were 3.62% and 0.94%, respectively.
Consider `CC1=C(C(=O)Nc2ccc3[nH]ncc3c2)C(c2ccc(Cl)c(Cl)c2)CC(=O)N1` (centres undefined), for which the inhibition in [1] is 1.4%; in assay [2], -0.44%; in assay [3] it was 1.59%; in [4] it was -0.56%; in assay [5], -1.08%; in assay [6] it was 0.45%. Besides, the inhibition in [7] was 4.04%; in assay [8] it was -0.59%; in assay [9] it was 3.25%; in [10] it was -0.69%; in assay [11] it was 0.2%; in [12] it was 0.92%. The inhibition in assay [13] is -0.63%; in assay [14], -0.73%; in [15], -0.62%; in assay [16], 2.47%; in assay [17] it was 0.05%; in assay [18] it was 0.09%. In addition, the inhibition in assay [19] turned out to be 4.18%; in [20], 0.34%.
Regarding `COC(=O)Nc1nc2cc(Oc3ccc(NC(=O)Nc4cccc(C(=O)O)c4)cc3)ccc2[nH]1`, the inhibition in assay [1] is -2.28%; in assay [2] it was -2.29%; in [3] it was -0.39%; in [4], -2.2%; in [5], 0.34%; in assay [6] it was -1.03%. The inhibition in [7] is 4.44%; in assay [8], 1.71%; in assay [9] it was 1.67%; in assay [10] it was 1.76%; in assay [11], -0.13%; in assay [12] it was -1.05%. Besides, the inhibition was 2.01% in [13]; -1.87% in assay [14]; -0.58% in assay [15]; 4.45% in assay [16]; 2.67% in [17]; 2.17% in [18]. Further, the inhibition was 0.77% in assay [19] and -3.22% in assay [20].
As for `O=C1NC(=O)C(c2ccc(Cl)cc2)=C1Nc1ccc(Cl)c(C(=O)O)c1`, the inhibition in assay [1] was -1.57%; in assay [2] it was -0.68%; in assay [3], -1.39%; in assay [4], 0.08%; in [5], 1.14%; in assay [6] it was -1.04%. The inhibition in assay [7] is -8.99%; in assay [8], -0.37%; in assay [9] it was 0.53%; in assay [10], -0.7%; in assay [11], 1.13%; in assay [12], 0.08%. In addition, the inhibition in [13] is -0.02%; in [14], 0.36%; in assay [15], 1.75%; in assay [16], 4.89%; in [17] it was 5.18%; in [18], -0.15%. Besides, the inhibition in assay [19] is 1.55%; in assay [20], 1.39%.
Take `COc1ccc(-c2ccncc2)cc1C(N)=O`: the inhibition in assay [1] came to 3.82%; in assay [2], 3.17%; in assay [3], 1.39%; in assay [4] it was 2.26%; in [5], 0.88%; in assay [6], 3.39%. Also, the inhibition in assay [7] is 2.68%; in assay [8], 3.05%; in assay [9], 4.66%; in assay [10] it was -2.82%; in assay [11], -1.43%; in assay [12] it was 3.41%. Further, the inhibition was 3.66% in assay [13]; 0.56% in assay [14]; 1.7% in [15]; -5.08% in [16]; 0.48% in assay [17]; 0.6% in assay [18]. The inhibition in [19] worked out at 2.96%; in assay [20] it was 2.01%.
With `NC(=O)c1cccc(Nc2nccc(Nc3cccc4[nH]ncc34)n2)c1`, the inhibition is 1.89% in [1]; -2.55% in assay [2]; 9.56% in assay [3]; 1.69% in [4]; 14.5% in assay [5]; 10.3% in assay [6]. Further, the inhibition in assay [7] was 59.9%; in assay [8], 3.38%; in [9], 34.2%; in assay [10] it was 1.14%; in [11], 23.7%; in [12], -0.82%. Also, the inhibition in assay [13] came out at 5.05%; in [14] it was 1.84%; in [15], 14.1%; in [16], 0.2%; in assay [17], 0.3%; in [18], 1.19%. The values for the inhibition in assay [19] and in assay [20] were 27.8% and 0.15%, respectively.
Consider `CC(C)=Cc1cccc2c1/C(=N/Nc1ccc(S(N)(=O)=O)cc1)C(=O)N2`, for which the inhibition in assay [1] was 0.64%; in assay [2], -0.08%; in assay [3], 2.43%; in assay [4] it was 28.7%; in [5], 69.7%; in [6], 103%. Besides, the inhibition in assay [7] stood at 92.4%; in assay [8] it was 74.1%; in assay [9], 79.3%; in [10] it was 68.5%; in assay [11], 99.1%; in [12], 34.3%. For the same compound, the inhibition in assay [13] was 68.9%; in [14] it was 39.7%; in assay [15] it was 73.3%; in assay [16], 63.6%; in assay [17] it was 91.4%; in assay [18] it was 1.69%. Also, the inhibition in assay [19] is 7.38%; in [20], -6.71%.
Turning to `Nc1ncnc2occ(-c3ccc(NC(=O)Nc4cc(C(F)(F)F)cc(C(F)(F)F)c4)cc3)c12`, the inhibition in assay [1] is 1.8%; in [2] it was 1.91%; in assay [3], 1.31%; in assay [4], -0.06%; in assay [5] it was 4.1%; in assay [6] it was 0.86%. In addition, the inhibition in [7] is 2.88%; in [8], 1.68%; in [9], 3.96%; in assay [10], -1.28%; in assay [11], 7.22%; in assay [12], 1.55%. The inhibition is 2.23% in assay [13]; 0.25% in [14]; 1.52% in [15]; -0.28% in [16]; 3.73% in [17]; 0.31% in assay [18]. The inhibition in assay [19] is 2.87%; in assay [20], 0.61%.
Turning to `CC1=C(C(=O)Nc2ccc3[nH]ncc3c2)C(c2ccc(F)cc2)NC(=O)N1` (centres undefined), the inhibition in [1] was 1.77%; in assay [2], 0.29%; in assay [3], 0.47%; in assay [4], 0.21%; in assay [5], -0.93%; in assay [6], 3.84%. In addition, the inhibition in [7] is 7.76%; in assay [8], 2.47%; in [9] it was 9.24%; in [10] it was 3.12%; in assay [11], -0.84%; in assay [12] it was 1.79%. The inhibition in assay [13] is 4.05%; in assay [14], 0.41%; in [15], 3.23%; in assay [16], -2.46%; in assay [17], 4.38%; in assay [18], -0.24%. Moreover, the inhibition in [19] stood at 0.68%; in [20], 3.34%.
On to `NCc1ccc(-c2nc(-c3ccc(Cl)c(O)c3)c(-c3ccncc3)[nH]2)cc1`, for which the inhibition in [1] was determined as 2.74%; in assay [2], 0.3%; in assay [3], 3.09%; in assay [4], 1.68%; in assay [5] it was 3.12%; in [6], 1.79%. The inhibition in assay [7] is 0.56%; in [8], 1.58%; in assay [9], 2.98%; in assay [10] it was 0.9%; in assay [11] it was -2.19%; in [12], 1.89%. The inhibition in assay [13] was 3.19%; in [14], 1.65%; in [15], 3.47%; in [16], -3.35%; in [17] it was 1.53%; in assay [18], 2.01%. Further, the inhibition was 0.72% in assay [19] and 0.63% in assay [20].
For the compound `Fc1cccc(COc2ccc(Nc3ncnc4sc(-c5cccs5)cc34)cc2Cl)c1`, the inhibition in assay [1] was 0.26%; in assay [2], -0.15%; in assay [3] it was 0.1%; in assay [4], 0.75%; in assay [5], 1.12%; in [6], -0.17%. The inhibition was 1.85% in [7]; 3.98% in [8]; 2.92% in assay [9]; -0.06% in assay [10]; 0.05% in [11]; 0.35% in [12]. Further, the inhibition in assay [13] was 2.13%; in assay [14], 0.55%; in assay [15] it was 1.81%; in assay [16], -0.81%; in assay [17], 0.5%; in assay [18] it was 1.58%. Besides, the inhibition was found to be 1.69% in [19] and 0.66% in assay [20].
With `[O-][S+]1CCN(Cc2ccc(-c3ccc4ncnc(Nc5ccc(OCc6ccccc6)c(F)c5)c4c3)o2)CC1`, the inhibition came to 3.2% in [1]; 1.87% in assay [2]; 3.97% in assay [3]; 0.66% in assay [4]; 0.48% in [5]; 1.07% in assay [6]. The inhibition in assay [7] was -1.12%; in assay [8], 1.88%; in [9] it was 2.86%; in assay [10], 5.36%; in assay [11], -0.37%; in [12], 1.78%. For the same compound, the inhibition is 2.34% in [13]; 0.47% in assay [14]; 0.42% in assay [15]; -2.8% in assay [16]; -0.74% in [17]; 1.05% in assay [18]. In addition, the values for the inhibition in [19] and in [20] were 0.69% and 0.9%, respectively.
